Laboratory results published in PubChem BioAssay (Tox21).
Results filed as inconclusive are left out. Activity calls are given as the source filed them. Calls come from the whole dose curve; as a rule, active = well fitted curve in the direction sought with a large enough effect in the repeat runs; inconclusive = weak or mixed curves; inactive = no such curve, though single readings can be large; an effect the other way counts as inactive or inconclusive.

Experiments:
[1] = qHTS RealTime-Glo MT Cell Viability Assay in HepG2 cells - 24 hour (AID 1224867); note: nearly all actives have a fitted effect of over 50% in size
Summary of the method: (§1)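 Luminescence read-out: viable HepG2 cells reduce a prosubstrate to a NanoLuc substrate, giving a signal proportional to live cell number. Reads taken at 0, 8, 16, 24, 32 and 40 h of compound exposure at 37 C.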

[2] = qHTS RealTime-Glo MT Cell Viability Assay in HEK293 cells - 32 hour (AID 1224868); note: top concentration of the series differs between compounds; nearly all actives have a fitted effect of over 50% in size
Summary of the method: (§2)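 Nonlytic real-time viability readout: viable cells convert prosubstrate to NanoLuc substrate, giving luminescence proportional to live cell number. HEK293, 600 cells/well, compound added after 5 h, continuous culture at 37 C.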

[3] = A CellTox Green Cytotoxicity Assay to monitor cytotoxicity in HEK293 cells - 0 hour (AID 1224869); note: nearly all actives have a fitted effect of over 50% in size
Summary of the method: (§3)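 Dead-cell fluorescence measured kinetically: asymmetric cyanine dye, HEK293, 600 cells/well, 5 h settle, 23 nL cpd/DMSO, 37 C, reads 0–40 h every 8 h.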

[4] = qHTS RealTime-Glo MT Cell Viability Assay in HepG2 cells - 40 hour (AID 1224870); note: nearly all actives have a fitted effect of over 50% in size
Summary of the method: (§4)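 Real-time viability: cells seeded at 600 per well together with NanoLuc and cell-permeant prosubstrate, compounds added after 5 h incubation. Luminescence tracked at 0, 8, 16, 24, 32 and 40 h of exposure.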

[5] = A CellTox Green Cytotoxicity Assay to monitor cytotoxicity in HEK293 cells - 40 hour (AID 1224871); note: nearly all actives have a fitted effect of over 45% in size
Summary of the method: as §3

[6] = qHTS RealTime-Glo MT Cell Viability Assay in HEK293 cells - 16 hour (AID 1224872)
Summary of the method: as §2

[7] = qHTS RealTime-Glo MT Cell Viability Assay in HepG2 cells - 8 hour (AID 1224873); note: nearly all actives have a fitted effect of over 55% in size
Summary of the method: as §4

[8] = qHTS RealTime-Glo MT Cell Viability Assay in HEK293 cells - 40 hour (AID 1224874); details: RealTime-Glo luminescence, active compounds read low; note: nearly all actives have a fitted effect of over 50% in size
Summary of the method: (§5)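 600 HEK293 cells per well, dispensed already mixed with RealTime-Glo MT reagents. Compound dosing came 5 h later. The same wells were read for luminescence at 0, 8, 16, 24, 32 and 40 h of exposure at 37 C.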

[9] = A CellTox Green Cytotoxicity Assay to monitor cytotoxicity in HepG2 cells - 16 hour (AID 1224876); note: nearly all actives have a fitted effect of over 45% in size
Summary of the method: (§6)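 First, HepG2 cells (600/well) mixed with reagent were plated; second, after 5 h at 37 C they received compounds via pintool; third, fluorescence was measured at 0 h through 40 h at 8 h intervals.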

[10] = qHTS RealTime-Glo MT Cell Viability Assay in HepG2 cells - 32 hour (AID 1224877); note: nearly all actives have a fitted effect of over 55% in size
Summary of the method: as §1

[11] = A CellTox Green Cytotoxicity Assay to monitor cytotoxicity in HepG2 cells - 24 hour (AID 1224878); note: nearly all actives have a fitted effect of over 45% in size
Summary of the method: as §6

[12] = A CellTox Green Cytotoxicity Assay to monitor cytotoxicity in HepG2 cells - 40 hour (AID 1224879); note: nearly all actives have a fitted effect of over 40% in size
Summary of the method: as §6

[13] = A CellTox Green Cytotoxicity Assay to monitor cytotoxicity in HEK293 cells - 32 hour (AID 1224881); note: nearly all actives have a fitted effect of over 40% in size
Summary of the method: as §3

[14] = A CellTox Green Cytotoxicity Assay to monitor cytotoxicity in HepG2 cells - 0 hour (AID 1224882); note: nearly all actives have a fitted effect of over 35% in size
Summary of the method: as §6

[15] = A CellTox Green Cytotoxicity Assay to monitor cytotoxicity in HepG2 cells - 32 hour (AID 1224883); note: nearly all actives have a fitted effect of over 50% in size
Summary of the method: as §6

[16] = A CellTox Green Cytotoxicity Assay to monitor cytotoxicity in HEK293 cells - 8 hour (AID 1224884); note: nearly all actives have a fitted effect of over 35% in size
Summary of the method: as §3

[17] = qHTS RealTime-Glo MT Cell Viability Assay in HepG2 cells - 16 hour (AID 1224885); note: nearly all actives have a fitted effect of over 50% in size
Summary of the method: as §1

[18] = qHTS RealTime-Glo MT Cell Viability Assay in HEK293 cells - 24 hour (AID 1224886)
Summary of the method: as §2

[19] = A CellTox Green Cytotoxicity Assay to monitor cytotoxicity in HEK293 cells - 24 hour (AID 1224875); note: series mostly up to about 77 µM; nearly all actives have a fitted effect of over 45% in size
Summary of the method: as §3

[20] = qHTS RealTime-Glo MT Cell Viability Assay in HEK293 cells - 0 hour (AID 1224880)
Summary of the method: as §5
% is set by controls: 0 for no effect and ±100 for the full control effect.

NC[C@H]1O[C@H](O[C@H]2[C@H](O)[C@@H](O[C@H]3O[C@H](CO)[C@@H](O)[C@H](N)[C@H]3O)[C@H](N)C[C@@H]2N)[C@H](N)[C@@H](O)[C@@H]1O
inactive: activity change, negative = cytotoxicity [1] 0.499% [at 15.8 µM] | activity change, negative = cytotoxic [2] 4.09% [at 15.8 µM] | cytotoxicity [3] -1.07% [at 15.8 µM] | activity change, negative = cytotoxic [4] 0.593% [at 15.8 µM] | cytotoxicity increase [5] -1.49% [at 15.8 µM] | activity change, negative = cytotoxicity [6] 6.75% [at 15.8 µM] | viability change, negative = cytotoxic [7] 4% [at 15.8 µM] | max response [8] 5.23% | cytotoxicity increase [9] 0.586% [at 15.8 µM] | activity change, negative = cytotoxic [10] 3.63% [at 15.8 µM] | cytotoxicity [11] -0.281% [at 15.8 µM] | cytotoxicity increase [12] -4.11% [at 15.8 µM] | cytotoxicity increase [13] -0.0128% [at 15.8 µM] | cytotoxicity [14] 1.75% [at 15.8 µM] | cytotoxicity increase [15] -2.59% [at 15.8 µM] | cytotoxicity increase [16] 1.34% [at 15.8 µM] | activity change, negative = cytotoxic [17] 3.1% [at 15.8 µM] | activity change, negative = cytotoxicity [18] 5.12% [at 15.8 µM]

COC(=O)c1cc(Cl)c(NC(C)=O)cc1OC
inactive: outcome [1] | outcome [2] | outcome [3] | outcome [4] | Potency [5] | outcome [6] | outcome [7] | max response [8] 0.647% | Potency [19] | Potency [11] | Potency [12] | Potency [13] | Potency [14] | Potency [16]

COc1cc(OC)cc(OC)c1
inactive: outcome [1] | outcome [2] | outcome [3] | outcome [4] | Potency [5] | outcome [6] | outcome [7] | max response [8] 6.85% | Potency [9] | outcome [10] | Potency [11] | Potency [12] | Potency [20] | Potency [13] | Potency [15] | outcome [18]

O=C(O)CCC(=O)Nc1ccc(S(=O)(=O)Nc2nccs2)cc1
inactive: outcome [1] | outcome [2] | outcome [3] | outcome [4] | Potency [5] | outcome [6] | outcome [7] | max response [8] 2.99% | Potency [19] | outcome [10] | Potency [20] | Potency [13] | outcome [17] | outcome [18]

N=C(N)N1CCc2ccccc2C1
inactive: activity change, negative = cytotoxicity [1] -0.623% [at 6.97 µM] | activity change, negative = cytotoxic [2] 0.854% [at 6.97 µM] | cytotoxicity [3] -7.02% [at 6.97 µM] | activity change, negative = cytotoxic [4] 0.674% [at 6.97 µM] | cytotoxicity increase [5] -5.28% [at 6.97 µM] | activity change, negative = cytotoxicity [6] 1.8% [at 6.97 µM] | viability change, negative = cytotoxic [7] 0.945% [at 6.97 µM] | max response [8] 0.0826% | activity change [19] -12.7% [at 6.97 µM, active compounds read high] | activity change, negative = cytotoxic [10] 0.278% [at 6.97 µM] | cytotoxicity [11] -11.7% [at 6.97 µM] | cytotoxicity increase [12] -14.4% [at 6.97 µM] | cytotoxicity increase [15] -12.5% [at 6.97 µM] | cytotoxicity increase [16] -15.6% [at 6.97 µM] | activity change, negative = cytotoxic [17] 0.556% [at 6.97 µM]

CCCCCCCCC1CO1 (stereo unspecified)
inactive: outcome [1] | outcome [2] | outcome [3] | outcome [4] | Potency [5] | outcome [6] | outcome [7] | max response [8] -0.591% | Potency [9] | outcome [10] | Potency [11] | Potency [12] | Potency [13] | Potency [14] | Potency [15] | outcome [17] | outcome [18]

C/C=C/C(=O)CCCC
inactive: outcome [1] | outcome [2] | outcome [3] | outcome [4] | Potency [5] | outcome [6] | outcome [7] | max response [8] 0.74% | Potency [9] | outcome [10] | Potency [11] | Potency [12] | Potency [20] | Potency [13] | Potency [14] | Potency [15] | outcome [17]

COC(=O)/C=C(\C)CCC=C(C)C
inactive: outcome [1] | outcome [2] | outcome [3] | outcome [4] | Potency [5] | outcome [6] | outcome [7] | max response [8] 9.52% | Potency [9] | outcome [10] | Potency [11] | Potency [12] | Potency [20] | Potency [13] | Potency [14] | Potency [15] | Potency [16] | outcome [17] | outcome [18]

N#Cc1ccccc1C#N
inactive: outcome [1] | outcome [2] | outcome [3] | outcome [4] | Potency [5] | outcome [6] | outcome [7] | max response [8] 4.47% | Potency [9] | outcome [10] | Potency [11] | Potency [12] | Potency [20] | Potency [13] | Potency [14] | Potency [15] | outcome [18]

CCCCCCCCCCCCCCCC(=O)OC
inactive: activity change, negative = cytotoxicity [1] -0.801% [at 15.8 µM] | activity change, negative = cytotoxic [2] -0.272% [at 15.8 µM] | cytotoxicity [3] -0.154% [at 15.8 µM] | activity change, negative = cytotoxic [4] 16.9% [at 15.8 µM] | cytotoxicity increase [5] -6.02% [at 15.8 µM] | activity change, negative = cytotoxicity [6] -4.38% [at 15.8 µM] | viability change, negative = cytotoxic [7] -11% [at 15.8 µM] | max response [8] -0.62% | cytotoxicity increase [9] -17.1% [at 15.8 µM] | activity change, negative = cytotoxic [10] 6.89% [at 15.8 µM] | cytotoxicity [11] -19.7% [at 15.8 µM] | cytotoxicity increase [12] -22.4% [at 15.8 µM] | activity change, negative = cytotoxicity [20] -3.44% [at 15.8 µM] | cytotoxicity [14] -12.7% [at 15.8 µM] | cytotoxicity increase [15] -21.5% [at 15.8 µM] | cytotoxicity increase [16] -3.06% [at 15.8 µM] | activity change, negative = cytotoxic [17] -7.62% [at 15.8 µM]

CN1C(CCl)Nc2cc(Cl)c(S(N)(=O)=O)cc2S1(=O)=O (stereo unspecified)
inactive: outcome [1] | outcome [2] | outcome [3] | outcome [4] | Potency [5] | outcome [6] | outcome [7] | max response [8] -6.26% | Potency [19] | outcome [10] | Potency [12] | Potency [20] | Potency [13] | Potency [14] | Potency [15] | Potency [16] | outcome [17]
